Assay outcomes as filed in PubChem.
The list is not random: actives were taken first. Their share in the collection is about 11%.
NPR1 antag: Natriuretic polypeptide receptor (hNpr1) antagonism - Primary qHTS; HEK293 hNpr1 GloSensor cGMP, ANP-stimulated luminescence; Potency, µM (doses to about 46.3 µM), hits mostly inhibitors; 76,000 compounds, 1.6% hits; calls by dose curve; also: nearly all actives have a fitted effect of over 60% in size
Target sequence (P16066 whole entry, looked up): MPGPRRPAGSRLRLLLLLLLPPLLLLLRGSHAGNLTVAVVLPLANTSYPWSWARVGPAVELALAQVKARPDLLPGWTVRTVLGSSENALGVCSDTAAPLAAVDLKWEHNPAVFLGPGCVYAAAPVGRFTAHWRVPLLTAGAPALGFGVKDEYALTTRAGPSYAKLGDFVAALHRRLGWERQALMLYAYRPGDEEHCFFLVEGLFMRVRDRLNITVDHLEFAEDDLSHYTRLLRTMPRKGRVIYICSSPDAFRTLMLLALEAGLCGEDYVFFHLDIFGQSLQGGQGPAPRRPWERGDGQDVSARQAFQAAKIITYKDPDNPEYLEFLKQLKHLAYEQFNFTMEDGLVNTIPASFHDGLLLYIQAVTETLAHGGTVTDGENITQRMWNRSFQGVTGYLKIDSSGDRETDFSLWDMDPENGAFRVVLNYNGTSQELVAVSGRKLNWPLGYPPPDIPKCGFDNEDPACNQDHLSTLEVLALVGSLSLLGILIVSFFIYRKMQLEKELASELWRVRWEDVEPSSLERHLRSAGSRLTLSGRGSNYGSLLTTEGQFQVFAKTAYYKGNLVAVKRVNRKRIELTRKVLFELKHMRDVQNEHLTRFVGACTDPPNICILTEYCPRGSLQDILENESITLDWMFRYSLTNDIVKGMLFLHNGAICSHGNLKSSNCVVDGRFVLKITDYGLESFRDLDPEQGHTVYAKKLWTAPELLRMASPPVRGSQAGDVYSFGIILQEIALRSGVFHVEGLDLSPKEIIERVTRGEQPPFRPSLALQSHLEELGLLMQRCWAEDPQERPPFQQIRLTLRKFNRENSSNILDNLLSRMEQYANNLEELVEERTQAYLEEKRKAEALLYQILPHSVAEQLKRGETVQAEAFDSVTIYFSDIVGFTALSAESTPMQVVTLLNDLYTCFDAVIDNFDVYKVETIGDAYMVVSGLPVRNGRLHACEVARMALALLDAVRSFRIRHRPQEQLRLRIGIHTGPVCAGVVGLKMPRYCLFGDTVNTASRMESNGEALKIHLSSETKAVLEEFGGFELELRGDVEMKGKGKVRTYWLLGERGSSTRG
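HEK293 cells stably expressing human Npr1 and cGMP GloSensor pGS-40F, loaded 2 h with 2% GloSensor reagent, given compound 30 min at room temperature. Luminescence read before and 20 min after 0.1 nM hNppA.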
Luciferase inh: Firefly luciferase inhibition profiling of diverse chemical library using quantitative high-throughput screening | Luciferin 4-monooxygenase (Photinus pyralis), P08659 | purified P. pyralis luciferase, luminescence, biochemical | Potency, µM (doses to about 115 µM), usual class: inhibitors | 76,000 compounds, 2.5% hits | AID 1347043, 2019; also: nearly all actives have a fitted effect of over 65% in size
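Luminescence read by CCD imager after adding enzyme (10nM final) to wells holding compound, titrated in qHTS. Substrates 10uM each D-luciferin and ATP; buffer 50mM Tris acetate pH 7.5, 10mM Mg acetate, Tween-20, BSA.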
HEK293 tox: Cytotoxic Profiling in HEK 293 Cell Line of Diverse Libraries Using Quantitative High-Throughput Screening | HEK 293 viability, ATP luminescence (CellTiter-Glo), 48-72 h | Potency, µM (series often up to 115 µM), hits mostly inhibitors | 94,000 compounds, 6.6% hits | AID 1345083, 2018; also: nearly all actives have a fitted effect of over 60% in size
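CellTiter-Glo luminescence (cellular ATP) was read after 48 or 72 hr of compound exposure at 37 degree Celsius. Cells were HEK 293 plated at 250 cells/well.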
NIH3T3 tox: Cytotoxic Profiling in NIH 3T3 Cell Line of Diverse Libraries Using Quantitative High-Throughput Screening; NIH 3T3 viability, CellTiter-Glo ATP luminescence, 48-72 h; Potency, µM (titrated, usually from 96.7 µM), hits mostly inhibitors; 94,000 compounds, 4.3% hits; also: nearly all actives have a fitted effect of over 55% in size
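Viability of NIH 3T3 cells after 48 or 72 hr compound treatment at 37 °C was assessed by CellTiter-Glo, with luminescence imaged following a 10 min room-temperature step.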
Numbers stand for hits; . = inactive; ? = inconclusive; / = no result shown. Unless noted, calls follow the shape of the dose curve; as a rule, active = well fitted curve in the direction sought with a large enough effect; inconclusive = small, poorly fitted or top-dose-only effect, or another doubt; inactive = no such curve, though single readings can be large; an effect the other way counts as inactive or inconclusive.

SMILES | NPR1 antag | Luciferase inh | HEK293 tox | NIH3T3 tox
COc1ccc(C(=O)NC2CCN(Cc3cccc(-c4cccc(C)c4)c3)CC2)cc1 | / | / | 35.5µM | ?
CC1(CCCCN2CCOCC2)COc2ccc(C(=O)Nc3ccc4[nH]ccc4c3)cc2N1 (centres undefined) | ? | . | ? | .
CCOC(=O)CCNC(=O)N1CCC(CC2CC2)(NS(C)(=O)=O)CC1 | / | / | . | .
CCOC(=O)CCCOc1cccn2c(=O)c(-c3cc(C)n(-c4cccc(C)c4)n3)c(C)nc12 | . | . | . | .
CC1=C[C@@H](CN2CCC[C@H]2CO)[C@H](C(C)C)C[C@H]1Cc1nnc(-c2cncn2C)o1 | . | . | ? | 100µM
O=C(C1CCCN1C(=O)c1ccc(C(F)(F)F)cc1)N1CCC(c2nc3ncccc3[nH]2)CC1 (centres undefined) | / | / | . | .
COc1ccc(C(=O)N[C@@H]2C=C[C@@H](c3c(C)nn(-c4ccc(C(F)(F)F)cc4)c3C)C2)cc1 | . | . | ? | ?
O=C(c1ccc(-c2cccs2)cc1)N1CCC(N[S+](=O)([O-])c2ccccc2)CC1 | / | / | 45µM | ?
CC(=O)N1CCC(N2C(=O)c3c(c(C)nn3-c3ccccc3)C2C(C)C)CC1 (centres undefined) | / | / | . | ?
COCCn1c(CO)nnc1C1CC(NC(=O)c2ccc(F)cc2F)C1 (centres undefined) | . | . | . | .
Cc1ccc(C)c(Cn2ccn3nc(-c4ccc(F)cc4)c(CO)c3c2=O)c1 | ? | . | 35µM | ?
COCCN1CCCCCC(O)c2cc(C(=O)NCc3ccc(N4CCC(C)CC4)cc3)ccc21 (centres undefined) | . | ? | ? | 28µM
Cc1ncsc1C(=O)N1CCCC(CCc2ccc(F)cc2F)C1 (centres undefined) | . | . | 89µM | ?
CC(Cc1ccncc1)Nc1nccc(-c2cnn(-c3ccccc3F)c2)n1 (centres undefined) | . | ? | 35.5µM | ?
O=C(c1cc(-c2cc(Cl)cc(Cl)c2)c2cccn2n1)N1CCOCC1 | / | / | ? | 35µM
COc1ccccc1CN1CCOc2cc([S+](=O)([O-])N(C)C)ccc2C1 | . | . | 89µM | ?
COc1ccc(NC(=O)[C@@H]2C[C@@H](c3cccc(C(F)(F)F)c3)N(C)C2)c(C)c1 | . | . | ? | ?
Cc1ccc(Nc2ccnc(N3CCC(NC(=O)c4ccccc4C)CC3)n2)cc1 | / | / | 35µM | 25µM
Cc1cc(C)n(CCC(=O)NCC2CCN(c3cc(-c4ccccc4)[nH]n3)CC2)n1 | . | . | . | .
O=C(NC1CCN(c2cc(-c3ccc(F)cc3)[nH]n2)CC1)c1ccc2[nH]ccc2c1 | . | . | ? | 25.1µM
Fc1ccccc1-c1noc(-c2ncn3c2COC(c2ccccc2Cl)C3)n1 (centres undefined) | . | 16µM | ? | ?
Cc1ccccc1C(=O)N1CCN(c2cc(-c3cccs3)[nH]n2)CC1 | . | . | ? | ?
COc1ccc(NC(=O)C2CCc3nnc(CN[S+](=O)([O-])c4ccccc4Cl)n32)cc1 (centres undefined) | / | / | . | .
O=C(c1ccc(C(F)(F)F)cc1)N1CCC2(CC1)CCN(CCc1ccccc1)c1ccccc1O2 | . | . | ? | ?
CN1C(=O)C2(CCN(C(=O)c3ccc(C(F)(F)F)cc3)C2)c2ccccc21 (centres undefined) | . | . | ? | .
SMILES | NPR1 antag | Luciferase inh | HEK293 tox | NIH3T3 tox
CCNC(=O)N1CCCC(Cc2noc(-c3ccccc3)n2)C1 (centres undefined) | . | ? | 31.6µM | .
O=C1c2cc(N3CCOCC3)nc(-c3cccc(O)c3)c2CN1CC(F)(F)F | . | . | ? | ?
COCc1nc(-c2ccc(OC3CN(C(=O)c4cc(C)n(C)n4)C3)cc2)no1 | . | . | ? | .
Fc1ccc(CNc2cc3c(cn2)CN(Cc2ccncc2)CCN3)cc1 | . | . | . | .
Cc1cccc(-c2cccc(CN3CCC(NC(=O)c4ccc(Cl)nc4)CC3)c2)c1 | / | / | 14.1µM | 17.8µM
N#Cc1cccc(CN2C[C@@H](CO)[C@H](NC(=O)c3ccccc3)C2)c1 | . | . | ? | 5µM
CCOc1cc(C(=O)N2CCN(c3cc(-c4ccc(Cl)cc4)[nH]n3)CC2)cc(OCC)c1OCC | . | . | 35.5µM | 31.6µM
COc1ccc(CC(=O)N2CCCN(c3cc(-c4ccccc4)[nH]n3)CC2)cc1 | . | . | ? | .
Cc1cccc(NC(=O)c2ccc3c(c2)N(C)C2CCCCCN2C3=O)c1 (centres undefined) | . | 35µM | ? | ?
CCOc1ccc(NC(=O)CC2CCCN(c3cnn(CC4CC4)c(=O)c3)C2)cc1 (centres undefined) | . | . | ? | .
O=C(Nc1cccc(Cl)c1)C1=NO[C@@H]2CN(c3ccccn3)C[C@H]12 | . | . | 100µM | ?
COc1ccccc1C(=O)N1CCCN(c2cc(-c3ccc(Cl)cc3)[nH]n2)CC1 | ? | . | ? | ?
O=C(C1CCCN([S+](=O)([O-])c2cccc(C(F)(F)F)c2)C1)N1CCC(N2CCCC2=O)CC1 (centres undefined) | / | / | . | .
Fc1ccccc1CNC[C@H]1Cn2cc(-c3ccccc3)nc2CO1 | . | 63µM | ? | .
COc1ccccc1-c1ccc(CN2CCC(N[S+](=O)([O-])c3cccc(C(F)(F)F)c3)C2)cc1 (centres undefined) | / | / | 20µM | 12.6µM
N#Cc1cccc(C(=O)N2CCNc3cnc(Nc4cccc(F)c4)nc3C2)c1 | 28.2µM | . | ? | ?
CCCCNC(=O)CC(c1cccc(OC)c1)c1c[nH]c2ccccc12 (centres undefined) | . | . | 79.4µM | ?
CNC(=O)c1cc(C2CC2)nc2c1c(C1CCN(C(=O)c3ccc(F)cc3)C1)nn2C (centres undefined) | / | / | . | .
COC(=O)[C@@H]1Cc2c([nH]c3ccccc23)[C@H]2C[C@@H](NCCO)C[C@@H](c3ccccc3F)N21 | . | . | 39.8µM | 28.2µM
CN(C)CCNC(=O)c1nc2nc(-c3ccccc3)c(-c3ccccc3O)cc2n1C | ? | . | ? | 79µM
COc1ccc(C(=O)N[C@@H]2CN(Cc3ccccc3)C[C@H]2CN(C)C)cn1 | / | / | ? | 31.6µM
COc1ccc(C)cc1NC(=O)C1CCN(c2cnc3nc(C)c(C)nc3c2)CC1 | . | ? | ? | .
Cc1nn(-c2ccccc2)c2c1C(C(C)C)N(C1CCN(C(=O)c3ccccc3F)CC1)C2=O (centres undefined) | / | / | 45µM | ?
c1ccc(Nc2cc3c(cn2)NCCN(Cc2ccc4[nH]ccc4c2)C3)cc1 | . | . | 56µM | ?
Cc1noc(C)c1S(=O)(=O)N1CCC2(CC1)c1[nH]c3ccccc3c1CCN2C | . | . | . | .
CC1CCN(C(=O)c2ccccc2OCC2CCCN(C3CCCC3)C2)CC1 (centres undefined) | . | . | ? | ?
CC1=C[C@@H](CN2CCN(c3ncccn3)CC2)[C@H](C(C)C)C[C@H]1Cc1nnc(Cc2c[nH]c3ccccc23)o1 | . | . | 45µM | ?
Cc1ccccc1C(=O)N1C(C(=O)NCC(C)C)COC12CCN(C(=O)c1cccc(Cl)c1)CC2 (centres undefined) | . | . | ? | .
